The nature of experiment [1]: small molecules captured by biotinylated probe aFSTL3 – biochemical, small-molecule microarray, fluorescence 635/667, stem cell growth factor project, primary screen (AID 1064).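 Further: measures binding of the biotinylated anti-FSTL3 antibody to printed compounds.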 The settings on record: higher = more signal.
Experiment [2] is described as follows: binders from COS7 lysate, DM2A8 probe, primary screen, torsin A project, cell lysate, small-molecule microarray, fluorescence 635/667 (AID 1065). Conditions: higher = more signal, COS7 lysate expressing mutant human TOR1A.
Experiment [3] in a line: small molecules captured by biotinylated probe aFGF2 – biochemical, small-molecule microarray, fluorescence 635/667, stem cell growth factor project, primary screen (AID 1067).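 Further: measures binding of biotinylated aFGF2 protein to printed compounds on slides; z-score merges feature fluorescence and signal-to-noise across triplicate slides.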 The settings on record: higher = more signal.
Experiment [4] is described as follows: small molecules captured by biotinylated probe aFGF10 – biochemical, small-molecule microarray, fluorescence 635/667, stem cell growth factor project, primary screen (AID 1071).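 Further: score merges 667 nm spot intensity and signal to noise from triplicate slides.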 The settings on record: higher = more signal.
Experiment [5] concerns the target Neurogenic locus notch homolog protein 2 (Homo sapiens) (UniProt Q04721). Description: small molecules binding Notch2 protein – biochemical, small-molecule microarray, 635 nm fluorescence, stem cell growth factors, primary screen (AID 1073). The settings on record: higher = more signal.
Experiment [6] concerns the target Pro-neuregulin-1, membrane-bound isoform (Homo sapiens) (UniProt Q02297). The experiment is described as follows: small molecules binding neuregulin-1 protein – biochemical, small-molecule microarray, fluorescence 635/667, psychiatric disease protein project, primary screen (AID 1075).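 Further: score combines 667 nm spot fluorescence with signal to noise.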 Conditions: NRG1 binding, 635 nm fluorescence, higher = more signal.
Experiment [7] concerns Neuregulin-1 EGF-like domain. The experiment is described as follows: small molecules binding NRG1 EGF domain – biochemical, small-molecule microarray, 635 nm fluorescence, primary screen (AID 1081).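 Further: binding of the protein to compounds printed on small-molecule microarray slides.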 The settings on record: higher = more signal.
A short description of experiment [8]: FRG1 expression reporter modulators in myotubes – cell-based, C2C12 myotubes, firefly/Renilla luciferase, luminescence, FRG1 inhibition for FSHD, primary screen (AID 1084). The settings on record: FRG1 promoter luciferase, higher = more signal, called active from +8 up or from −8 down.
A short description of experiment [9]: small molecules captured by biotinylated probe aFST – biochemical, small-molecule microarray, fluorescence 635/667, stem cell growth factor project, primary screen (AID 1086).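 Further: score merges 667 nm fluorescence with signal-to-noise of each printed compound spot.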 The settings on record: higher = more signal.
Experiment [10] in a line: binders of probe aHhip on microarray, primary screen, stem cell growth factor project, biochemical, small-molecule microarray, fluorescence 635/667 (AID 1087).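 Further: score merges spot fluorescence at 667nm with spot signal to noise ratio.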 The settings on record: higher = more signal.

This passage reports composite z-score and z-score results from PubChem BioAssay.

Activity calls are given as the source filed them.

Sequence of Neurogenic locus notch homolog protein 2 (Homo sapiens) (Q04721 whole entry, looked up, canonical isoform): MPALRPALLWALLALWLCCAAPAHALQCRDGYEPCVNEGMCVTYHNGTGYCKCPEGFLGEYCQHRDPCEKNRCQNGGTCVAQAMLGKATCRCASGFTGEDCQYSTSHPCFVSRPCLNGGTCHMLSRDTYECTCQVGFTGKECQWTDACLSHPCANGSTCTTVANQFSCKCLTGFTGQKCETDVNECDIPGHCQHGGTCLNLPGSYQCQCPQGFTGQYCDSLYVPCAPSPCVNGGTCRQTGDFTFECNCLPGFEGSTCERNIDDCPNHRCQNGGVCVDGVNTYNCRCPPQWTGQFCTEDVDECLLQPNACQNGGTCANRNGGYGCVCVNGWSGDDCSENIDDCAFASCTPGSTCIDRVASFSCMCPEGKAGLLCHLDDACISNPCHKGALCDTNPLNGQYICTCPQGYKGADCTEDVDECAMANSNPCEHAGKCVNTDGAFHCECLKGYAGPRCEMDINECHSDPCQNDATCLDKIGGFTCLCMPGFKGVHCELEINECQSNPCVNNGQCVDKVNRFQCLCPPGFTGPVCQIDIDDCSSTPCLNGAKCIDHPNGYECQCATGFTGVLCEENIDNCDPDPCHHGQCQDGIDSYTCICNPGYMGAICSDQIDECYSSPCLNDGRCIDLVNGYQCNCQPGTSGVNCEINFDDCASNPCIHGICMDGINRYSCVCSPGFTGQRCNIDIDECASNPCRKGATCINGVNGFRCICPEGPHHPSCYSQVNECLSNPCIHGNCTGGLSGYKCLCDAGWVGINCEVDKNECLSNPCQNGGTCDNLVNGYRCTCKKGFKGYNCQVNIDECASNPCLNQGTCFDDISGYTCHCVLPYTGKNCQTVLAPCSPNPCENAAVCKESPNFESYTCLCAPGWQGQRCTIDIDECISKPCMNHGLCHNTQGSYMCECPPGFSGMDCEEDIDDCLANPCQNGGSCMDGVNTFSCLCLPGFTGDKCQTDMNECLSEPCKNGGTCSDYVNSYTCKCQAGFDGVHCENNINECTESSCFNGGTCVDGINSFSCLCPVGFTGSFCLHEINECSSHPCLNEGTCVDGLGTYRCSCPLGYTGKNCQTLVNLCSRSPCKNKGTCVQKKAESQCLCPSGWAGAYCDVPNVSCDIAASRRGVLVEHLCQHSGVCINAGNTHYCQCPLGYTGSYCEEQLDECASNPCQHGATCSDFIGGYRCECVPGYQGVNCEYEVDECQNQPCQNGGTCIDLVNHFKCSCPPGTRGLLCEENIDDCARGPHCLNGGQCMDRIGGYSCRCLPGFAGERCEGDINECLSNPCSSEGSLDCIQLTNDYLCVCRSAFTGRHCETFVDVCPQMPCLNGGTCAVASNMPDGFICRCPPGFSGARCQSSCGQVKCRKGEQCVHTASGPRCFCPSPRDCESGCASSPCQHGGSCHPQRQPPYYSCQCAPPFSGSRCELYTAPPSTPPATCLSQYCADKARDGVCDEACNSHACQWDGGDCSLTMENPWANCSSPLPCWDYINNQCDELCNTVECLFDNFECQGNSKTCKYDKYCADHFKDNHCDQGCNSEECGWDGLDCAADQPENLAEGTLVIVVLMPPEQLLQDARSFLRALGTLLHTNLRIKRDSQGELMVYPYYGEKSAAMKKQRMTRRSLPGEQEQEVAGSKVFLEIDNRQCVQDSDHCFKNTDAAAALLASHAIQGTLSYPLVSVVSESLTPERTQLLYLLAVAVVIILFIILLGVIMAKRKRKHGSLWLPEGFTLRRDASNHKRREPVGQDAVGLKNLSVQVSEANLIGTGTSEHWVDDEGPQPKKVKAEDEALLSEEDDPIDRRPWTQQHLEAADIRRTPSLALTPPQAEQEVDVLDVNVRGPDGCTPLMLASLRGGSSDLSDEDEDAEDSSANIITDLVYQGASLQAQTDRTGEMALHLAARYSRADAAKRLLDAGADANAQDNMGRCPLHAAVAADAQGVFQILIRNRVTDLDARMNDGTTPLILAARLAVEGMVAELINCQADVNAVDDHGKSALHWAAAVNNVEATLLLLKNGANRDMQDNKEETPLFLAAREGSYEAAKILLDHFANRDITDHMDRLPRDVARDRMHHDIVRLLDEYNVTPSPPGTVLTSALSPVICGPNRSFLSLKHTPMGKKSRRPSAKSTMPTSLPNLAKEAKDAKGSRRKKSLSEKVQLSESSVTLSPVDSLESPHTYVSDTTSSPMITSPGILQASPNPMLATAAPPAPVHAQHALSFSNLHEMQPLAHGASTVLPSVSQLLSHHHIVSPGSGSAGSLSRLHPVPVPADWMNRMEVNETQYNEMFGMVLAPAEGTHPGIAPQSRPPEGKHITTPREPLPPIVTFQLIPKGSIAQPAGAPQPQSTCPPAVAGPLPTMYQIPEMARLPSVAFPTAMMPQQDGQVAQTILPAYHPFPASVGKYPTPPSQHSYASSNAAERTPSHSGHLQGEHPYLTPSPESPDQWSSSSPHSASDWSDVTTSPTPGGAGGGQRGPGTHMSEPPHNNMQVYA
Sequence of Pro-neuregulin-1, membrane-bound isoform (Homo sapiens) (Q02297 whole entry, looked up, the tested form may be a part, canonical isoform): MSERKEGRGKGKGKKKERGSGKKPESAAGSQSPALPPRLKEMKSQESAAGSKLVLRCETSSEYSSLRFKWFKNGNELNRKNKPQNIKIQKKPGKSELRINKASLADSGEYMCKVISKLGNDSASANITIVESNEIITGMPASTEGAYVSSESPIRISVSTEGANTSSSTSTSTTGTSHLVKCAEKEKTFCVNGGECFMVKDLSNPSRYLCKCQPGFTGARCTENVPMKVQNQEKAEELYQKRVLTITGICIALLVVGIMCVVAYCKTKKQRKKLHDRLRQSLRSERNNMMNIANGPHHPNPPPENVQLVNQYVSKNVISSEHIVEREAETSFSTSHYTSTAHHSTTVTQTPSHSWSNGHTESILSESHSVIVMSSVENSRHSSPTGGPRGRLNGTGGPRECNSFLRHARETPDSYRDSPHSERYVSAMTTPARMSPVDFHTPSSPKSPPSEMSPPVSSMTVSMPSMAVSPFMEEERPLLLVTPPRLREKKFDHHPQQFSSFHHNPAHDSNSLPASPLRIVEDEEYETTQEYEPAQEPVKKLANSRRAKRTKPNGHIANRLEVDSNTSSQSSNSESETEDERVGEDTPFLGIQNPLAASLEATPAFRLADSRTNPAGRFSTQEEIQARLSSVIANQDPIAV

Regarding `COC(=O)CC=C[C@@H](C)[C@@H](C=NO[C@@H](C)c1cn([C@H](CO)Cc2ccccc2)nn1)OC`, the composite z-score in experiment [1] was -0.446; in experiment [2] it was 1.68; in experiment [3], -0.119; in experiment [4], -0.0052; in experiment [5] it was 0.0576; in [6] it was -0.0718. Moreover, the results for the composite z-score in experiment [7], in [9] and in experiment [10] were -0.265, 0.0066 and -0.34, respectively. Further, in experiment [8], the z-score is -0.839 (inactive).

Regarding `COC(=O)[C@@H]1CC[C@H](C)[C@@H](c2ccc(C)cc2)N1C(=O)c1ccc(C=NO[C@@H]2O[C@H](COC(C)=O)[C@@H](OC(C)=O)[C@H](OC(C)=O)[C@H]2OC(C)=O)cc1`, the composite z-score is -0.241 in experiment [1]; 0.427 in experiment [2]; -0.0985 in experiment [3]; 0.514 in [4]; 0.527 in [5]; 0.0818 in [6]. The results for the composite z-score in [7], in experiment [9] and in experiment [10] were 0.319, 0.337 and 0.0749, respectively. Further, the z-score in [8] was 0.861 (inactive).

On to `CCOC(=O)[C@H](CC(C)C)NC(=O)CCC1CC(OC(=O)NCCc2ccc(F)cc2)CC2(CCCC(COC(=O)NCCC(C)C)O2)O1` (stereo not given in full), for which the composite z-score in experiment [1] is -0.44; in experiment [2] it was 0.289; in experiment [3], -0.083; in experiment [4] it was 0.297; in [5] it was -0.383; in experiment [6], 0.797. Besides, the composite z-score is 0.98 in experiment [7], -0.128 in [9] and 0.0722 in experiment [10]. Moreover, the z-score in experiment [8] was 1.25 (inactive).

Turning to `CC(C)=NO[C@H](C)c1cn([C@H](CO)Cc2ccccc2)nn1`, the composite z-score in experiment [1] is -0.125; in experiment [2], 0.364; in [3] it was -0.0737; in experiment [4], -0.116; in experiment [5], 0.0781; in experiment [6], 0.274. The composite z-score is 0.316 in [7], 0.0676 in experiment [9] and 0.0972 in experiment [10]. For the same compound, in experiment [8], the z-score was -0.266 (inactive).

For the compound `C#CCCCON=C1C[C@@H](O)[C@@H](O)[C@@H]2[C@@H]3C(=O)N(Cc4ccccc4)C(=O)[C@@H]3CC[C@@H]12`, the composite z-score in experiment [1] is -0.19; in experiment [2], 0.421; in experiment [3] it was -0.0887; in experiment [4], 0.0443; in experiment [5], 0.181; in experiment [6], 0.0645. Moreover, the composite z-score in [7] is -0.816; in experiment [9], 0.53; in experiment [10] it was 0.0176. Further, the z-score in experiment [8] is -0.211 (inactive).

For `C[C@H](ON=C1[C@H]2CCn3c(=O)n(-c4ccccc4)c(=O)n3[C@H]2[C@H](O)[C@@H]2O[C@H]12)c1cn([C@H](CO)Cc2ccccc2)nn1`, the composite z-score in experiment [1] is -0.317; in experiment [2], 0.386; in experiment [3], -0.0189; in [4], 0.347; in [5] it was 0.862; in [6], -0.0139. For the same compound, the composite z-score is 0.764 in experiment [7], 0.138 in experiment [9] and 1.13 in experiment [10]. Moreover, in experiment [8], the z-score is 0.68 (inactive).

For the compound `CCN1C(=O)[C@H]2[C@H]3[C@H](O)[C@H](O)CC(=O)[C@@H]3CC[C@H]2C1=O`, the composite z-score in [1] was -0.676; in experiment [2], 0.0277; in experiment [3] it was -0.0692; in [4], 0.463; in [5], 0.575; in experiment [6] it was 0.379. The figures for the composite z-score in experiment [7], in experiment [9] and in [10] were 1.01, 0.276 and -0.226, respectively. For the same compound, in experiment [8], the z-score is -0.136 (inactive).

Turning to `CCN1C(=O)[C@H]2[C@H]3[C@H](O)[C@H](O)CC(=NOCC(C)C)[C@@H]3CC[C@H]2C1=O`, the composite z-score is -0.596 in [1]; 0.217 in experiment [2]; -0.142 in experiment [3]; 0.361 in experiment [4]; 1.23 in experiment [5]; 0.42 in experiment [6]. For the same compound, the composite z-score turned out to be 0.336 in [7], 0.124 in experiment [9] and 0.465 in [10]. Besides, the z-score in [8] is 0.0163 (inactive).

Regarding `CC1O[C@H]2C3=C(C(=O)[C@@H]4O[C@@H]4[C@H]3O)[C@@H]1C1[C@@H](C)OC=C3[C@H](O)C4O[C@@H]4C(=NOCc4ccccc4)[C@]312` (stereo not given in full), the composite z-score in [1] is -0.379; in [2], -0.488; in experiment [3] it was -0.166; in experiment [4], 0.0246; in [5], 0.112; in [6], -0.505. The composite z-score in experiment [7] is -0.0339; in [9], -0.123; in experiment [10], -0.216. For the same compound, the z-score in experiment [8] is -1.15 (inactive).

Turning to `COc1cccc([C@H]2Oc3ccc(OC)cc3C(=NOC[C@@H](C)[C@H](OCc3ccccc3)C(C)C)[C@@H]2O)c1`, the composite z-score was -0.108 in experiment [1]; 0.435 in experiment [2]; -0.004 in experiment [3]; 0.431 in experiment [4]; 0.203 in [5]; -0.201 in experiment [6]. For the same compound, the composite z-score in experiment [7] is 0.686; in experiment [9] it was 1.33; in [10], 0.0274. Further, the z-score in [8] was 3.29 (inactive).

`C#CCCCON=C1C[C@@H](O)[C@@H](O)[C@@H]2[C@@H]3C(=O)N(C(C)(C)C)C(=O)[C@@H]3CC[C@@H]12`: the composite z-score in experiment [1] was 2.02; in [2], 0.0189; in [3] it was -0.0468; in [4], -0.0755; in [5], -0.707; in experiment [6] it was -0.107. Moreover, the results for the composite z-score in [7], in [9] and in experiment [10] were -0.117, 0.987 and -0.0645, respectively. The z-score in [8] was -0.305 (inactive).

Regarding `C[C@@H](c1ccccc1)N1C(=O)[C@H]2[C@H]3[C@H](O)[C@H](O)CC(=NOCc4ccccc4)[C@H]3CC[C@H]2C1=O`, the composite z-score in experiment [1] was -0.393; in [2] it was 0.0852; in experiment [3] it was -0.0667; in experiment [4] it was 0.0945; in [5], 0.39; in experiment [6], 0.381. Also, the results for the composite z-score in [7], in [9] and in experiment [10] were 1.22, 0.317 and -0.0383, respectively. Also, the z-score in experiment [8] is -0.405 (inactive).

Turning to `CCOC(=O)NN=C1C[C@@H](O)[C@@H](O)[C@@H]2[C@@H]3C(=O)N(c4cccc(Oc5ccccc5)c4)C(=O)[C@@H]3CC[C@@H]12`, the composite z-score in experiment [1] is -0.216; in experiment [2], 1.21; in [3], -0.085; in experiment [4], 0.542; in experiment [5], -0.202; in [6], 0.823. For the same compound, the figures for the composite z-score in experiment [7], in [9] and in experiment [10] were 0.81, 0.0218 and -0.249, respectively. Moreover, the z-score in [8] is -0.233 (inactive).

For the compound `COc1cccc([C@H]2Oc3ccc(OC)cc3C(=NO[C@H](C)c3cn([C@H](CO)Cc4ccccc4)nn3)[C@@H]2O)c1`, the composite z-score in [1] is -0.129; in experiment [2], -0.0315; in [3], -0.112; in experiment [4], -0.0993; in [5], -0.468; in experiment [6], -0.72. In addition, the composite z-score in [7] was -0.504; in experiment [9], 0.107; in experiment [10], -0.134. Moreover, the z-score in [8] was 0.787 (inactive).

As for `O=C1CCCC(C2=CCCCC2=O)C1` (stereo not given), the composite z-score is -0.31 in experiment [1]; 0.213 in experiment [2]; -0.0895 in experiment [3]; 0.0787 in experiment [4]; 0.312 in experiment [5]; -0.3 in [6]. In addition, the figures for the composite z-score in experiment [7], in experiment [9] and in experiment [10] were 0.165, 0.0915 and 0.157, respectively. The z-score in [8] is 0.222 (inactive).

On to `CCc1cc2c(nc1CC)CCN(CCC(C)=NOC[C@H]1O[C@H](c3ccccc3)C=C[C@@H]1Oc1ccc(OC)cc1)C2`, for which the composite z-score in experiment [1] is 0.0529; in experiment [2] it was 0.732; in [3], -0.178; in [4], -0.147; in experiment [5], -0.391; in [6], 0.121. The composite z-score in [7] was 0.734; in experiment [9] it was 0.0567; in experiment [10], 0.12. In addition, the z-score in experiment [8] was 1.39 (inactive).

Turning to `COC(=O)CC=C[C@@H](C)[C@@H](C=NO[C@@H]1O[C@H](COC(C)=O)[C@@H](OC(C)=O)[C@H](OC(C)=O)[C@H]1OC(C)=O)OC`, the composite z-score was -0.48 in experiment [1]; 1.26 in [2]; 0.0167 in experiment [3]; -0.41 in experiment [4]; 1.03 in experiment [5]; -0.617 in experiment [6]. For the same compound, the composite z-score was -1.05 in [7], 0.354 in [9] and 0.189 in experiment [10]. In experiment [8], the z-score was 0.572 (inactive).

As for `CCOC(=O)[C@H](CC(C)C)NC(=O)CCC1CC(OC(=O)NCCc2ccc(F)cc2)CC2(CCCC(COC(=O)NCCc3ccccc3OC)O2)O1` (stereo not given in full), the composite z-score in experiment [1] was -0.329; in [2], 0.0726; in experiment [3], -0.0806; in experiment [4], 0.363; in experiment [5], 0.41; in experiment [6], 1.08. For the same compound, the composite z-score was 0.577 in experiment [7], 0.216 in experiment [9] and -0.134 in [10]. Also, the z-score in [8] is 0.617 (inactive).
